Screening results (PubChem BioAssay)
The list is not random: actives were taken first. Their share in the collection is about 12%.
L3MBTL1 inh – inhibitors of human L3MBTL1 | Q9Y468 | AlphaScreen L3MBTL1–H3K9me1 peptide binding | Potency, µM (series often up to 57.1 µM), for inactives: at the top dose activity, negative = inhibition, most hits filed as inhibitors | 0.66% of 230,000 active; further: on the % scale 0 is the no-effect control and ±100 the full control effect; nearly all actives have a fitted effect of over 60% in size
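Displacement of a biotinylated histone H3(1-15) peptide monomethylated at Lys9 (75 nM) from L3MBTL1 (50 nM) was measured by AlphaScreen after a 30 min room-temperature compound incubation; cefsulodin titration served as intraplate control.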
G9a inh – blocks human histone lysine methyltransferase G9a. G9a H3K9 monomethylation, AlphaScreen, 2 h. Q96KQ7. 8.8% of 350,000 active. Potency, µM (titrated, usually from 102 µM), for inactives: at the top dose activity, negative = inhibition, hits mostly inhibitors; further: on the % scale 0 is the no-effect control and ±100 the full control effect; nearly all actives have a fitted effect of over 75% in size
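Using a bead-based AlphaScreen, monomethylated H3K9 product from 2 h room-temperature reactions (G9a 20 nM, peptide 500 nM, SAM 20 uM) was detected with 0.5 ug/mL rabbit anti-H3K9me1 antibody.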
BAZ2B block – blocks human BAZ2B; Q9UIF8; AlphaScreen BAZ2B-H3K14Ac peptide displacement; Potency, µM (doses to about 114 µM), for the others: at the highest dose activity change, negative = inhibition, actives largely listed as inhibitors; 4.4% of 360,000 active; AID 504333; further: on the % scale 0 is the no-effect control and ±100 the full control effect; nearly all actives have a fitted effect of over 60% in size
Target sequence (Q9UIF8 whole entry, looked up): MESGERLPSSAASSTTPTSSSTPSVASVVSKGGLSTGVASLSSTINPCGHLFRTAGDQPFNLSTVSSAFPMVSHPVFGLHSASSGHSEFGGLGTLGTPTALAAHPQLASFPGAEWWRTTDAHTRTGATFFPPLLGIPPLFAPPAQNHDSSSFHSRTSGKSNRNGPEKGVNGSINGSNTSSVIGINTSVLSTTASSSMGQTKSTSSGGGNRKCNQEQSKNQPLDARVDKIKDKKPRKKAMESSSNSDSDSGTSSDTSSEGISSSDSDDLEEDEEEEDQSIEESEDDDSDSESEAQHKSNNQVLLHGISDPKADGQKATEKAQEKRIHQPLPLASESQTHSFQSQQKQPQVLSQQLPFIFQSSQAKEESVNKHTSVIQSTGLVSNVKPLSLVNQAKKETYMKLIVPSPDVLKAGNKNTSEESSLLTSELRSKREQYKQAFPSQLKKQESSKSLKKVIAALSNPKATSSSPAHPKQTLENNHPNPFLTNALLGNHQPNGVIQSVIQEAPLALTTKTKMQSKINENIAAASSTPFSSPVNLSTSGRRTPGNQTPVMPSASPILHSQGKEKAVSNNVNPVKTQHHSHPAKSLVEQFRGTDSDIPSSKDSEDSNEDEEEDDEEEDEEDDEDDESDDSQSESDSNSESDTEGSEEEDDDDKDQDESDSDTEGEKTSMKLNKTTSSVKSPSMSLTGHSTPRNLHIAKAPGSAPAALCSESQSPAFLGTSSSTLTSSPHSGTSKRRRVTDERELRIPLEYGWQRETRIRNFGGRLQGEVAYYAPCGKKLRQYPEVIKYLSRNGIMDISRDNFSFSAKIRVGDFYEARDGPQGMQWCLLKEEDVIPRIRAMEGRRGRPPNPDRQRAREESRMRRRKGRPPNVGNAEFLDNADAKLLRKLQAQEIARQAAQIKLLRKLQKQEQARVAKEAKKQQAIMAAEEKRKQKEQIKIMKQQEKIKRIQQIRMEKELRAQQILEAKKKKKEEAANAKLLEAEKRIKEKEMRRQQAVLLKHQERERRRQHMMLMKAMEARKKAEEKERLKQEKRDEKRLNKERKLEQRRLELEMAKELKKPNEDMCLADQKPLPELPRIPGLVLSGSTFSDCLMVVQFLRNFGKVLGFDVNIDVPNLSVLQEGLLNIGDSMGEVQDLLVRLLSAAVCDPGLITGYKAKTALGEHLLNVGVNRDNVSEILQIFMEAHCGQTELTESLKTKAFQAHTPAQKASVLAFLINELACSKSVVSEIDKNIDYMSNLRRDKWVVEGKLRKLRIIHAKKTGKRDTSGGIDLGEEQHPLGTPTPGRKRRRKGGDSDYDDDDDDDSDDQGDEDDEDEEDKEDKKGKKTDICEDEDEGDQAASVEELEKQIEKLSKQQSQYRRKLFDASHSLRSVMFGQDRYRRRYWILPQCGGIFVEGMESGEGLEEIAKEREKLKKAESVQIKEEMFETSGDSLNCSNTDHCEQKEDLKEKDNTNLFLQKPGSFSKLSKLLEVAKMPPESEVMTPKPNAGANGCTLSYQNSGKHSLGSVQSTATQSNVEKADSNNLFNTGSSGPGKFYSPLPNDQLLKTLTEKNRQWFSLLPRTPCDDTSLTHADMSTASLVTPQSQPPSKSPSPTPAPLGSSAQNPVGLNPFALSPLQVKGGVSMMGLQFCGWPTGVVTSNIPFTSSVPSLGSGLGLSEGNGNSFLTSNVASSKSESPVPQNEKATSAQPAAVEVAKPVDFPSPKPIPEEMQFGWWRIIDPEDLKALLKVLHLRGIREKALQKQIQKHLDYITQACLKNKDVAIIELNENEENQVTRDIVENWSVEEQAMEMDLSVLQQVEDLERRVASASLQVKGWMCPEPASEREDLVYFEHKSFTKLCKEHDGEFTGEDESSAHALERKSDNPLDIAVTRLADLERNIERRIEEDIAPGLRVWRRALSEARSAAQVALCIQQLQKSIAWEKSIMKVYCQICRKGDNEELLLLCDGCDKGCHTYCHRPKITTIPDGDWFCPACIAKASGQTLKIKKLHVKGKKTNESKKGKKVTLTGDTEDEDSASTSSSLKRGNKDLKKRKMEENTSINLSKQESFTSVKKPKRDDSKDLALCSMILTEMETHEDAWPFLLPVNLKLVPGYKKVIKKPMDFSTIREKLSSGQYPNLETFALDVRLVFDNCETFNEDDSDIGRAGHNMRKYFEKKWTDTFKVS
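Compounds, titrated to a top concentration of 110 uM, were incubated 30 min at room temperature with preformed BAZ2B/acetyl-K14 H3 peptide complex (50 nM each). Proximity signal was measured by AlphaScreen after 20 min with beads.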
JMJD2A Tudor – inhibitors of human JMJD2A Tudor domain | AlphaScreen JMJD2A-Tudor / H3K4me3 peptide binding | Potency, µM (top dose mostly 114 µM), inactives show at the highest dose activity change, negative = inhibition, hits mostly inhibitors | 4.4% of 390,000 active | AID 504339; further: on the % scale 0 is the no-effect control and ±100 the full control effect; nearly all actives have a fitted effect of over 50% in size
Sfp inh – blocks B. subtilis Sfp PPTase activity | Potency, µM, inactives show largest response in the series, negative = inhibition, actives largely listed as inhibitors | AID 1490 | Biochemical Sfp PPTase activity, qHTS | 3.5% of 310,000 active | Q9F4F7;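 further: the enzyme is Sfp with the accession as filed and its product quenches rhodamine fluorescence; 0% = enzyme reaction without inhibitor and -100% = no enzyme wells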
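Fluorescence-quenching assay with 15 nM Sfp, 5 uM rhodamine-CoA and 12.5 uM BHQ-2-labelled ybbR peptide in pH 7.6 Hepes/MgCl2 buffer. Enzyme was pre-incubated with compound for 15 min at room temperature. Rate was taken from the 30-min fluorescence change (525/598 nm).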
HP1b binding inh – blocks HP1-beta chromodomain binding to methylated histone tails. P83916. AlphaScreen HP1-beta / biotin-H3K9me3 peptide binding. Potency, µM (series often up to 114 µM), inactives show at the top dose activity change, negative = inhibition, hits mostly inhibitors. 0.56% of 390,000 active; further: nearly all actives have a fitted effect of over 70% in size
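Compound inhibition of the preformed complex between 50 nM HP1-beta and 50 nM biotinylated H3K9me3 peptide was read by AlphaScreen. Buffer was PBS pH 7.4 with 0.01% Tween-20. Incubations ran 30 min at room temperature, with 10 ug/mL donor/acceptor beads.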
The depositor's hits bear a star; ? = inconclusive; nt = no result shown; [ ] = remark or other dose. The call rests on the fitted dose curve; in most records, active means well fitted curve in the direction sought with a large enough effect; inconclusive means small, poorly fitted or top-dose-only effect, or another doubt; inactive means no such curve, though single readings can be large; an effect the other way counts as inactive or inconclusive. Potency means the concentration at half of the fitted maximal effect.

SMILES | L3MBTL1 inh | G9a inh | BAZ2B block | JMJD2A Tudor | Sfp inh | HP1b binding inh
CCCC1([C@H](O)C/C=C/[C@H]2[C@H](O)CC(=O)[C@@H]2CCCCCCC(=O)OC)CCC1 | nt | nt | nt | nt | -14% | nt
CCCC(=O)Nc1ccc2c(c1)nc(CN1CCN(C(=O)OCC)CC1)n2C | nt | 18% | 5% | ? | 5% | 11%
CCNC(=S)NNC(=O)c1cc(C)on1 | 14% | 32%[12.7 µM] | 8% | -19% | 56µM* | 38%
CCC(=O)Nc1cc(SCCO)cc([N+](=O)[O-])c1 | 9% | 16% | -26% | -6% | 8% | 27%
COc1ccc(NC(=O)c2c(NCc3ccc(C)o3)sc3c2CCC(C)C3)cc1 (centres undefined) | nt | 8.9µM* | -34% | 45µM* | nt | -19%
CC(C)(C)OC(=O)N1CCC(c2c(C(=O)N3CCCCC3)cnn2-c2ccccc2Cl)CC1 | nt | -27%[59 µM] | 11%[57.1 µM] | -7% | nt | 28%
O=c1cc(CN2CCN(c3ccccc3O)CC2)nc2sccn12 | nt | -10% | -3% | ? | -9% | 9%
CCc1c(C(C)S(=O)(=O)c2ccc(C)cc2)[nH]c(=O)n1-c1ccc(OC(F)(F)F)cc1 (centres undefined) | nt | 10µM* | -22% | -23% | 0% | 61%
COC(=O)c1ccccc1NC(=S)NC(=O)c1ccc2c(c1)OCO2 | nt | 40µM* | -19% | -8% | -14% | 9%
Cc1cccc(OC(=O)c2cc(-c3ccc(Cl)cc3)on2)c1C | nt | 25%[59 µM] | -3% | -21% | nt | 85%
COC(=O)c1cc(S(=O)(=O)N2CCN(c3ccc(OC)cc3)CC2)c[nH]1 | nt | ? | -10% | -23% | nt | 15%
Cc1[nH]c2c(ccc3ccccc32)c1C1C(CCN)C1(C)C (centres undefined) | nt | -44%[59 µM] | 56µM* | 56µM* | -4% | -7%
CC(C)CC(C(=O)Nc1oc(-c2ccco2)c(-c2ccco2)c1C#N)N1C(=O)c2ccccc2C1=O (centres undefined) | ? | 22µM* | 32µM* | ? | 40µM* | -25%
CC(=O)Nc1ccc(NC(=O)CSc2nnc(NC(=O)C3CC(=O)N(c4ccc(F)cc4)C3)s2)cc1 (centres undefined) | nt | -10% | -14% | -1% | 12% | 27%
O=C(NNS(=O)(=O)c1ccccc1[N+](=O)[O-])c1cccc(Br)c1 | -1% | -5% | -20% | 11µM* | -12% | 21%
O=C(CCCn1c(=S)[nH]c2ccsc2c1=O)NCCc1ccccc1 | nt | 10µM* | -1% | 7% | 2% | 40%
COc1ccc(/C(C)=N/Nc2nc(C)cc(-c3ccccc3)n2)cc1 | nt | nt | nt | -17% | nt | 19%
CC1CC(C)(C)NC(=S)N1CCC(=O)N1CCc2ccccc2C1 (centres undefined) | -4% | ? | -23% | -4% | -20% | -10%
Cc1nn(-c2ccccc2)c(Cl)c1/C=N/Nc1ccc(Cl)c(C(=O)O)c1 | -5% | 3.5µM* | ? | ? | 2% | ?
Cc1ccc(C2CC(c3ccco3)n3ncnc3N2)cc1 (centres undefined) | -4% | ? | 1% | -28% | ? | 40%
CCN(CC)S(=O)(=O)c1ccc2oc(SCC(=O)NC3CC3)nc2c1 | nt | 13µM* | ? | -1% | 40µM* | -22%
COc1ccc(CNc2ccccc2)cc1Br | -3% | -5%[59 µM] | 23% | -7% | -11% | 49%
Cc1ccc2nsnc2c1NC(=S)NC(=O)c1ccco1 | -1% | 3.2µM* | -27% | -28% | 50µM* | -5%
Cc1cc2c(n1-c1ccc(C(=O)NCC(C)c3ccccc3)cc1)CCCC2 (centres undefined) | nt | -29%[59 µM] | -14% | -14% | nt | 15%
CCCCn1c(N)c(N(CC)C(=O)CSCc2c(C)noc2C)c(=O)[nH]c1=O | nt | 45µM* | -8% | -14% | 13% | 30%
SMILES | L3MBTL1 inh | G9a inh | BAZ2B block | JMJD2A Tudor | Sfp inh | HP1b binding inh
COc1ccc(-c2nc3ccccc3n3c(-c4ccccc4)c4c(=O)n(C)c(=O)n(C)c4c23)cc1 | nt | -3%[59 µM] | 1% | 9% | nt | 54%
NC(=O)c1nn2c(C(F)(F)F)cc(-c3ccc(Br)cc3)nc2c1Cl | nt | 8%[59 µM] | 6% | -13% | nt | 7%
Cc1cc(N2CCN(c3ncccn3)CC2)nc2c(C)cccc12 | nt | 33% | 70% | 13% | -9% | 59%
COC(=O)c1sc2cccc(F)c2c1S(=O)(=O)N1CCN(c2cccc(OC)c2)CC1 | nt | 0%[59 µM] | -29% | -27% | nt | 16%
COc1cccc(CNC(=O)c2cnc3c(-c4ccc(F)cc4)c(C)nn3c2C)c1 | nt | 9%[59 µM] | -4% | 5% | nt | 26%
O=S(=O)(c1ccc(S(=O)(=O)N2CCN(C3CCCCC3)CC2)cc1)N1CCCCCC1 | 8% | -8%[59 µM] | 0% | -16% | 4% | 27%
Cc1ccc(OCC(=O)N(Cc2ccc(N(C)C)cc2)C2CCS(=O)(=O)C2)cc1 (centres undefined) | -13% | 40µM* | ? | ? | -5% | -15%
CCC(=O)N1CCc2cc(CNC(=O)c3ccccc3C)ccc21 | nt | -1%[59 µM] | -1% | -17% | nt | 22%
Cc1ccc(C)c(NC(=O)CCc2nc3cccnc3n2Cc2cccs2)c1 | nt | 3%[59 µM] | -20% | -18% | nt | 22%
Cc1cccc(CCNC(=O)c2ccc3c(c2)nc2n3CCCCC2)c1 | nt | 1%[59 µM] | 4% | 0% | nt | 25%[57 µM]
COCCCNC(=O)C(=O)NCCCOC(C)C | 7% | 5%[59 µM] | -2% | 5.6µM* | 21% | 35%
COc1ccc(NS(=O)(=O)c2ccc(NC(=O)c3ccccn3)cc2)cc1 | -3% | -3%[12.7 µM] | 6% | -17% | nt | 17%
Cc1ccc(NC2=C(N3CCOCC3)C(=O)c3ccccc3C2=O)cc1 | ? | ? | 14µM* | 14µM* | -9% | 13µM*
O=C(Nc1ccccc1N1CCOCC1)c1ccc2c(c1)OCCO2 | nt | nt | -2% | -12% | 19% | 25%
CC1=CC(=O)C(C(C)C)=CC1=NC(=O)c1ccc(C)cc1 | 0% | 8.9µM* | 40µM* | 50µM* | 10µM* | 22µM*
O=C(CCCn1c(SCC(=O)c2ccc(O)c(O)c2)nc2ccccc2c1=O)NCC1CCCO1 (centres undefined) | ? | 35µM* | ? | 32µM* | 1% | -11%
CNC(=O)/C(C#N)=C/c1c(N2CCN(c3ccc(OC)cc3)CC2)nc2c(C)cccn2c1=O | nt | 1%[2.33 µM] | 40µM* | 50µM* | -1% | ?
CCCCN(C(=O)C1CC(=O)N(Cc2ccc(C)cc2)C1)c1c(N)n(CCCC)c(=O)[nH]c1=O (centres undefined) | 4% | -2%[0.501 µM] | -5% | -15% | nt | 0%
C/C(CC(=O)Nc1ccc(N(C)C)cc1)=N\NC(=O)c1ccncc1 | -17% | 35µM* | -33% | -12% | -5% | 17%
NC(=O)N[C@H]1NC(=O)NC1=O | nt | -1%[21.5 µM] | nt | nt | 5% | nt
Fc1ccc(/C=C2\CCCC3=C2NC(=S)NC3c2ccc(F)cc2)cc1 (centres undefined) | -6% | 22µM* | ? | nt | 45µM* | nt
